Compound activity from PubChem BioAssay.
This is a sample that favours compounds with a hit; in the whole collection about 6.3% have one here.
tim23-1 inh: tim23-1 yeast growth inhibition; inhibition, % at 20 µM; hit rate 1.3% among 330,000; S. cerevisiae tim23-1 growth, BacTiter-Glo luminescence, 24 h;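 active = growth inhibition of the mutant yeast at or above 50%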;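 also: temperature-sensitive mutant grown at 25 °C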
tim10-1 inh: tim10-1 yeast growth inhibition | S. cerevisiae tim10-1 ts strain growth, BacTiter-Glo, 24 h | inhibition, % at 20 µM | hit rate 2.2% among 330,000 | AID 463190;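 active = inhibition of at least 40%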;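 also: mutant grown at 25 °C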
MPTP inh: blocks calcium-induced mitochondrial swelling. isolated mouse mitochondria, Ca2+ swelling absorbance, 30 min. inhibition, % at 10 µM. hit rate 1.4% among 360,000. AID 602449;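 active = inhibition of 50% or more, scaled per plate between neutral and stimulator controls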
TIM10 inh: TIM10 yeast growth inhibition; inhibition, % at 10 µM; AID 463195; S. cerevisiae TIM10 strain growth, BacTiter-Glo luminescence, 24 h; hit rate 1.4% among 330,000;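 active = inhibition of 40% or more at the single tested concentration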;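 also: wild-type TIM10 isogenic control strain grown at permissive 25 °C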
Mdm2-MdmX inh: human Mdm2/MdmX binding inhibition | O15151+Q00987 | SaOS-2 split-luciferase Mdm2/MdmX complementation, luminescence | inhibition, % at 8 µM | hit rate 3% among 330,000 | AID 485346;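 active = inhibition of at least 50% at 8 µM in the primary screen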
Target sequence (O15151 whole entry, looked up): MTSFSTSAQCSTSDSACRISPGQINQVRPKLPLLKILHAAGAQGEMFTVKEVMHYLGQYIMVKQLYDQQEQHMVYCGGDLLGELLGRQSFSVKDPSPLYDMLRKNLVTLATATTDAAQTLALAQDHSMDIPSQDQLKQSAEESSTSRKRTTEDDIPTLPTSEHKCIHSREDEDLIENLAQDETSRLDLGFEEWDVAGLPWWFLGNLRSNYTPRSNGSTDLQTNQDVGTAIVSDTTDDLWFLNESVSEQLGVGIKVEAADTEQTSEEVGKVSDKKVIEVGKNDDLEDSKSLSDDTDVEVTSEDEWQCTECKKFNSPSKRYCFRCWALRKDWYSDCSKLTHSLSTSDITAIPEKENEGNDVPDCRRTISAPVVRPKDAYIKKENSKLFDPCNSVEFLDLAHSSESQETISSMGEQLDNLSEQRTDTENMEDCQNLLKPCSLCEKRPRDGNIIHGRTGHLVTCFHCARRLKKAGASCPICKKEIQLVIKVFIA
Target sequence (Q00987 whole entry, looked up): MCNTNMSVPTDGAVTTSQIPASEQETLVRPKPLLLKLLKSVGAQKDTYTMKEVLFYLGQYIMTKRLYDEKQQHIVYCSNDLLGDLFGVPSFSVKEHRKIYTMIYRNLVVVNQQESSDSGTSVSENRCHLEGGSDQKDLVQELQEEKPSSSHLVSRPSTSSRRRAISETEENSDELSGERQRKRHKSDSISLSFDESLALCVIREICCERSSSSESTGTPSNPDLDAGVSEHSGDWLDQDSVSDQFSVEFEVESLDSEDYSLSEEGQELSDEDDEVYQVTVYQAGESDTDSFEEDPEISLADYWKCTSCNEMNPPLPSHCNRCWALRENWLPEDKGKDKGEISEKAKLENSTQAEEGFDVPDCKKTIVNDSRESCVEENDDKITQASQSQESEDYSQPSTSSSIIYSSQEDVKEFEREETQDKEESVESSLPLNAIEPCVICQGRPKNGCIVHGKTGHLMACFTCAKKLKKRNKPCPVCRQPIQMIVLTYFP
Mdm2-MdmX conf: human Mdm2/MdmX binding inhibition, confirmed. shares compounds with Mdm2-MdmX inh. hit rate 55% among 10,000. AID 489028. inhibition, % at 8 µM. luminescent assay; in the data active = inhibition above about 40%
Full FLuc ctr: counter-screen for Mdm2/MdmX inhibitors: full-length luciferase. SaOS-2 full-length luciferase counterscreen, luminescence. shares compounds with Mdm2-MdmX inh. AID 504607. inhibition, % at 8 µM. hit rate 77% among 6,200;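 active = mean inhibition at 8 µM reaching about 37%, which flags the compound as non-specific, limit read from the data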;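 also: p53-null SaOS-2 cells with luciferase driven by a doxycycline-inducible promoter; compound on cells about two nights before reading with doxycycline added after day one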
Numbers stand for hits; . = inactive; / = no result given.

SMILES | tim23-1 inh | tim10-1 inh | MPTP inh | TIM10 inh | Mdm2-MdmX inh | Mdm2-MdmX conf | Full FLuc ctr
COc1cc(OC)c(OC)cc1/C=C/C(=O)OCC(=O)Nc1c(C)n(C)n(-c2ccccc2)c1=O | / | / | . | / | / | / | /
COc1cccc(NC(=O)COc2ccc3c(c2)CCC3)c1 | . | . | . | . | . | / | /
CC1CCN(c2ccc(-c3cccc(NC(=O)C(F)(F)F)c3)nn2)CC1 | . | . | . | . | 73 | 69 | 36
COc1ccc(NC(=S)N2CCN(c3ccc4c(c3)C3CCN(C(=O)OCc5ccccc5)C4C3)CC2)c(OC)c1 (centres undefined) | / | / | . | / | / | / | /
CSC1=NSC2=NC(=O)/C(=C/c3coc4ccc(O)cc4c3=O)C(=N)N12 | . | . | . | . | . | / | /
CC(=O)C1=C(O)C(=CC=Cc2ccccc2)OC1=O | / | / | . | / | / | / | /
Oc1cc(-c2ccncc2)cc2cccnc12 | . | . | . | . | 91 | 66 | 52
COc1cc(NC(=O)c2cccs2)ccc1NC(=O)c1cc2ccccc2o1 | . | . | . | . | 88.6 | 52.4 | 116.7
C=CCn1c(SCC(=O)Nc2cc(C)on2)nc2sc3c(c2c1=O)CCCC3 | . | . | . | . | 61 | . | /
CC1=C(C(=O)N(C)C)CC(CC(=O)NCc2cccc3ccccc23)C(=O)N1Cc1ccc(F)cc1 (centres undefined) | / | / | . | / | / | / | /
COC(=O)C[C@H]1C=C[C@H](NC(=O)Nc2ccccc2)[C@@H](CO)O1 | / | / | . | / | / | / | /
C[C@@H]1CN([C@@H](C)CO)C(=O)CCCn2cc(nn2)CO[C@H]1CN(C)S(=O)(=O)c1ccc2ccccc2c1 | / | / | . | / | / | / | /
N#Cc1cccnc1N1CCN(C(=O)c2ccc3c(c2)S(=O)(=O)c2ccccc2C3=O)CC1 | . | . | . | . | . | / | /
O=C(CCCCCN1C(=O)c2ccccc2C1=O)Nc1ccccc1 | . | . | . | . | . | / | /
O=C(Nc1cccc(-c2ccc(N3CCCCC3)nn2)c1)C(F)(F)F | . | . | . | . | 60 | 45 | 74
OCCNc1ncnc2c1ncn2[C@H]1CN(Cc2ccncc2)C[C@@H](CO)O1 | / | / | . | / | / | / | /
COc1ccc(N2CC(C(=O)N/N=C/c3ccc(C)cc3)CC2=O)cc1 (centres undefined) | . | . | . | . | 52 | 62 | 53
O=C(Nc1ccc2c(c1)OCO2)C1Cc2c(-c3ccc4c(c3)OCO4)ccnc2O1 (centres undefined) | / | / | . | / | / | / | /
CCN(CC)CCCN=C1N[C@@H](c2cccc(F)c2)C(C(=O)OC)=C(C)N1Cc1ccccc1 | . | . | . | . | 100 | 83 | 59
C=CCn1cc(/C=C/c2cc[n+](C)cc2)c2ccccc21 | . | . | . | . | 65 | 42 | 76
O=C(NCCN1C(=O)S/C(=C\c2ccc(Cl)cc2)C1=O)c1ccc(F)c(S(=O)(=O)N2CCOCC2)c1 | . | . | . | . | . | / | /
COc1ccccc1C1C(C(C)=O)=C(C)N=c2s/c(=C\c3cc(OC)c(OC)c(OC)c3)c(=O)n21 (centres undefined) | . | . | . | . | 57.9 | 41.4 | 50.2
CN1C(=O)Nc2cccc3cccc1c23 | . | . | . | . | 52 | . | /
O=C(CSc1nc2ccc([N+](=O)[O-])cc2[nH]1)NC1CCCCC1 | . | . | . | . | . | / | /
CCN(C[C@H]1N[C@@](CC)(C(=O)OC)[C@H]2C(=O)N(Cc3ccccc3)C(=O)[C@@H]12)C(=O)c1ccc(C(C)(C)C)cc1 | . | . | . | . | 75 | 68 | 55
SMILES | tim23-1 inh | tim10-1 inh | MPTP inh | TIM10 inh | Mdm2-MdmX inh | Mdm2-MdmX conf | Full FLuc ctr
Oc1cc(Nc2cccnc2)cc2cccnc12 | . | . | . | . | 66 | . | /
CC(C)(C)c1ccc(Oc2ccc(NC(=O)c3ccco3)cn2)cc1 | . | . | . | . | 56 | . | 69
CCOC(=O)c1c(C)n(-c2ccc(OC)cc2)c2ccc(O)c(CN(C)C)c12 | . | . | . | . | 64 | 44 | 54
CC(=O)OC[C@]12CC[C@H]3[C@@](C)(CC[C@H]4C(C)(C)CCC[C@]34C)[C@@H]1C[C@H](C1=CC(=O)O[C@H]1OC(C)=O)O2 | . | . | / | . | 91 | . | /
CCc1ccc2nc(SCC(=O)Nc3ccccc3N3CCOCC3)c(C#N)cc2c1 | . | . | . | . | 67 | 60 | 46
COc1cccc(C2CC(c3c(-c4ccccc4)c4cc(Cl)ccc4[nH]c3=O)=NN2S(C)(=O)=O)c1OC (centres undefined) | . | . | . | . | 50 | . | 69
Cc1ccccc1N(Cc1cc(=O)[nH]c2ccccc12)C(=O)C(C)C | . | . | . | . | . | / | /
CCn1c(=O)c(-c2ccccc2)c(O)c2ccccc21 | . | . | . | . | . | / | /
CCCCNC(=O)C1(C)CCCCN1C(=O)c1oc2ccccc2c1C (centres undefined) | / | / | . | / | / | / | /
COc1ccc(N2CCN(Cc3nc4scc(-c5ccccc5)c4c(=O)[nH]3)CC2)cc1 | . | . | . | . | . | / | /
Cn1c(=O)c2c(nc(OC3CCCCCC3)n2C)n(C)c1=O | / | / | . | / | / | / | /
Cc1[nH]nc2ncc(C(=O)c3cc(F)ccc3O)cc12 | . | . | . | . | 52 | . | 61
Oc1ccc(Br)cc1-c1cc(-c2ccc(Cl)cc2)n[nH]1 | . | . | . | . | 85 | . | .
O=C(COC(=O)/C=C/c1cccc(F)c1)NCc1ccc2c(c1)OCO2 | / | / | . | / | / | / | /
CCOP(=O)(OCC)C(Nc1ccccn1)c1ccc(F)cc1 (centres undefined) | . | . | . | . | . | / | /
N#Cc1ccc(Nc2nc(-c3ccc(O)cc3O)cs2)cc1C(F)(F)F | . | . | . | . | 69 | 61 | 55
COCCNC(=O)C1(C)CCN(C(=O)c2sc(-c3ccccc3)nc2C)C1 (centres undefined) | / | / | . | / | / | / | /
CC(=O)c1ccc(NC(=O)C2=CC(c3ccc4c(c3)OCO4)=NS(=O)(=O)N2C)cc1 | . | . | . | . | . | / | /
O=C(NCC1CCCO1)c1ccc(Cl)c(NS(=O)(=O)c2ccc(F)cc2)c1 (centres undefined) | / | / | . | / | / | / | /
C/C(=N\NC(=O)c1nnn(-c2nonc2N)c1CSc1ccccc1)c1ccc2c(c1)OCO2 | . | . | . | . | 54 | . | /
CCOc1ccc(N(C)S(=O)(=O)c2ccc(-c3cc(C)no3)s2)cc1 | . | . | . | . | 61 | 53 | 84
Cc1ccc(CN2CC(N3CCCC3)CS2(=O)=O)cc1 (centres undefined) | / | / | . | / | / | / | /
C=CCc1cccc(C2Nc3ccccc3C(=O)N2O)c1O (centres undefined) | . | . | . | . | 72 | . | /
CCCC(=O)N=C1SC2CS(=O)(=O)CC2N1c1ccc(-c2nc3ccc(C)cc3s2)cc1 (centres undefined) | . | . | . | . | 73 | . | /
COc1ccc(/C=C/c2nc(N)nc(-c3ccccc3O)n2)cc1OC | . | . | . | . | 61 | 44 | 84
C[C@H](c1ccccc1)N1C[C@@H](COCc2ccccc2)Oc2cc(N3CC[C@@H](N(C)C)C3)ccc2S1(=O)=O | / | / | . | / | / | / | /
C=CCn1c(=O)c(C(=O)Nc2cccnc2)c(O)c2ccccc21 | . | . | . | . | 68 | . | /
COc1ccc2cc3c(N)nn(C(=O)c4ccccc4[N+](=O)[O-])c3nc2c1 | . | . | . | . | 93 | 87 | 51
